Most compounds without a hit are left out; they make up all but 1.5% or so of the library.
PLK1 PBD inh: blocks phosphopeptide binding to human Plk1 polo box domain; Plk1 PBD phosphopeptide binding, fluorescence polarization; AID 693; 0.13% of 97,000 active; P53350; inhibition, %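 (tested at about 20 µM)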; in the data active = inhibition above about 34%, passing the limit was not always enough
PLK1 kinase inh: inhibitors of human PLK1 kinase; AID 619; inhibition, % at 10 µM; 0.53% of 97,000 active; recombinant PLK1 kinase, TR-FRET peptide phosphorylation; P53350;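 active = inhibition of 50% or more in the single-concentration screen; inactive = inhibition below 50%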
PKA inh: PKA (human) kinase inhibition; PKA Kemptide phosphorylation, Kinase-Glo ATP luminescence; inhibition, % at 6 µM; 0.1% of 65,000 active; AID 524;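 active = inhibition above the screen-wide mean inhibition plus 3 SD, cut at about 21% in these data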
JNK3 inh: JNK3 (human) kinase inhibition; P53779; purified JNK3 kinase activity, HTS; inhibition, % at 8 µM; 0.61% of 60,000 active; AID 746; in the data active = inhibition above about 17%
FAK inh: FAK (human) kinase inhibition; Q05397; biochemical FAK kinase activity assay; inhibition, %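 (tested at 7 µM)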; 0.84% of 97,000 active; AID 727
ROCK2 blocker: inhibitors of human Rho kinase 2 | 0.35% of 60,000 active | inhibition, % at 6 µM | O75116 | purified ROCK2, Kinase-Glo ATP depletion luminescence;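 active = inhibition above the screen-wide mean inhibition plus 3 SD, cut at about 18% in these data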
PLK1 confirm: confirmation of human PLK1 kinase inhibitors. shares compounds with PLK1 kinase inh. recombinant PLK1 kinase, TR-FRET peptide phosphorylation. inhibition, % at 10 µM. 20% of 210 active. AID 744;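 active = inhibition at or above 50% in each of two repeat confirmation tests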
Plk1 interf: interferes with the Plk1 assay readout, not true inhibition; shares compounds with PLK1 kinase inh; Plk1 TR-FRET assay interference, compound added post-reaction; inhibition (interference), % at 10 µM; 210 tested, under 10 active; AID 756;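 active = both duplicate runs show 50% or greater inhibition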
Redox H2O2 DR: generates H2O2 by redox cycling, flagging false Plk1 PBD hits; AID 876; shares compounds with PLK1 PBD inh; redox cycling H2O2 generation, DTT, counter-screen; 120 tested, under 10 active; EC50, µM; call rule not given here
FAK inh confirm: FAK (human) inhibition confirmed; 28% of 750 active; FAK kinase biochemical inhibition assay; shares compounds with FAK inh; inhibition, % at 7 µM
A number is an active result; i = inactive; nt = no result shown. Cut-off read from the data, not from the text of the source, unless noted: active = inhibition above about 19%; inactive = the rest.

SMILES	PLK1 PBD inh	PLK1 kinase inh	PKA inh	JNK3 inh	FAK inh	ROCK2 blocker	others
COCCCn1c(N)c(C(=O)OC(C)COC)c2nc3ccccc3nc21 (centres undefined)	nt	nt	i	i	nt	i
CCOP1(=S)Oc2cc3c(cc2C(C(=O)OC)(C(F)(F)F)O1)OCO3 (centres undefined)	nt	nt	i	i	nt	i
O=P(C(c1ccc2c(c1)OCO2)N1CCOCC1)(N1CCOCC1)N1CCOCC1 (centres undefined)	i	i	i	i	i	i
COc1ccc(N2C(=O)CC(N3CC=C(c4ccccc4)CC3)C2=O)cc1 (centres undefined)	nt	nt	i	i	nt	i
CN1CCN(c2ccc(N)cc2)CC1	i	i	nt	nt	67	nt	FAK inh confirm=74
CC12CN3CC(C)(CN(C1)C3c1ccco1)C2=O (centres undefined)	i	i	i	i	i	i
c1ccc2c(c1)[nH]c1cnccc12	nt	nt	i	i	nt	24
C1=C(c2c[nH]c3ccccc23)CCNC1	i	i	21	i	i	28
CC1(C)C2CC=C(CN3CCOCC3)C1C2 (centres undefined)	i	i	i	i	i	i
O=[N+]([O-])c1ccc(N2CCNCC2)cc1NCC1CCCO1 (centres undefined)	47	i	nt	nt	i	nt	Redox H2O2 DR=i
COc1ccc2[nH]c(C)c(CCN3CCC(=O)C(C)C3C)c2c1 (centres undefined)	i	83	i	i	i	i	PLK1 confirm=i;Plk1 interf=i
Cc1ccc2c(c1)CC1(CN2C)C(=O)NC(=O)N(c2ccccc2C)C1=O (centres undefined)	40	i	i	i	i	i	Redox H2O2 DR=i
Cc1c2ccncc2c(C)c2c1[nH]c1ccccc12	nt	nt	46	i	nt	46
COc1ccccc1-n1c(O)c(C=Nc2c(C)n(C)n(-c3ccccc3)c2=O)c(=O)[nH]c1=O	nt	nt	i	i	nt	i
CN1C(=O)N(C)C(=O)C2(Sc3ccccc3C2=O)C1=O	57	i	i	i	i	i	Redox H2O2 DR=i
CCC(C)(C)n1nnnc1CN1CCC(n2c(C)nc3cc(C(F)(F)F)ccc32)CC1	i	i	nt	nt	i	nt
c1ccc2c3c([nH]c2c1)CNCC3	nt	nt	i	i	nt	i
Cc1nc2ccc(Br)cc2c(=O)n1-c1ccc([N+](=O)[O-])c(C(F)(F)F)c1	nt	i	nt	nt	nt	nt
CC12CN3CC(C)(CN(C1)P3(=O)Oc1ccccc1)C2=O (centres undefined)	i	i	i	i	50	i	FAK inh confirm=i
CCC(C)NC(=O)c1c(N)n(CCCOC)c2nc3ccccc3nc12 (centres undefined)	i	i	i	i	37	i	FAK inh confirm=i
CN1CCN(c2ccc(C=O)cc2)CC1	i	i	nt	nt	i	nt
CC(Oc1ccc(-c2ccccc2)cc1)C(=O)O (centres undefined)	i	i	i	i	i	i
Cc1ccc2c(c1)CC1(CN2C)C(=O)NC(=O)N(c2cccc(C)c2C)C1=O (centres undefined)	i	i	i	i	i	i
O=C1Nc2ccccc2/C1=C/c1cnc[nH]1	i	61	nt	nt	75	nt	FAK inh confirm=47
CCN1CCN(Cc2nnnn2C(C)(C)C)CC1	i	i	66	i	i	21
Cn1ncnc2c(=O)n(C)c(=O)nc1-2	nt	nt	i	60	nt	67

Compound activity from PubChem BioAssay.
